PubChem BioAssay

Columns and labels:
[1] = target: PEG-3 (UniProt Q6IN02); experiment: inhibition of PEG-3 promoter-driven reporter – cell-based, HeLa, luciferase, CREF/GAPDH counter-screen panel, dose response (AID 624167); settings: CREF/GAPDH counter-screens; HeLa PEG-Prom luciferase reporter, overnight, run 1, dose range 1, at 100 µM (top of the series) unless noted
[2] = target: PEG-3 (UniProt Q6IN02); experiment: as above; settings: CREF/GAPDH counter-screens; HeLa PEG-Prom luciferase reporter, overnight, run 2, dose range 1, at 100 µM (top of the series) unless noted
[3] = tested on: Rat fibroblasts (CREF); experiment: as above; settings: CREF/GAPDH counter-screens; run 1, dose range 1, at 100 µM (top of the series)
[4] = tested on: Rat fibroblasts (CREF); experiment: as above; settings: CREF/GAPDH counter-screens; run 2, dose range 1, at 100 µM (top of the series)
[5] = target: Tumor necrosis factor receptor superfamily member 10B (Homo sapiens) (UniProt O14763); experiment: viability loss of caspase-8 NB7 cells with TRAIL – with/without TRAIL, luminescence panel, confirmation (AID 651596); settings: NB7 neuroblastoma + caspase-8, TRAIL sensitization, NB7 Caspase-8, with TRAIL, mean of runs, at 10 µM, stronger effect = higher value
Sequence of Tumor necrosis factor receptor superfamily member 10B (Homo sapiens) (O14763 whole entry, looked up): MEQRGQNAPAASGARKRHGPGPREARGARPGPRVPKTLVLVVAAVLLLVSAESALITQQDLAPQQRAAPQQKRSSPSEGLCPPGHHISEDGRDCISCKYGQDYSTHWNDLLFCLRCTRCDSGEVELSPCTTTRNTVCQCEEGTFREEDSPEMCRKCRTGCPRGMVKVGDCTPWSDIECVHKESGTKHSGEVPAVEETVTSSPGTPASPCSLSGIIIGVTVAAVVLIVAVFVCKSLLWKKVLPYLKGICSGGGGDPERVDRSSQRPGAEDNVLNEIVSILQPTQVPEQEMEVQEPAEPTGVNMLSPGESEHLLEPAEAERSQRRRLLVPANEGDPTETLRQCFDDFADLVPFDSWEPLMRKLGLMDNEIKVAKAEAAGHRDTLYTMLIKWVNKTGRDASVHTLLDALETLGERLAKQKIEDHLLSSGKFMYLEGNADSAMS

[6] = as above; settings: NB7 neuroblastoma + caspase-8, without TRAIL, NB7 Caspase-8, without TRAIL, mean of runs, at 10 µM
[7] = NFkB reporter suppression in cystic fibrosis bronchial cells – cell-based, uHTS hits, panel, cytotoxicity readout, dose response (AID 624344); settings: CF bronchial epithelial cells, PAF-induced NFkB reporter inhibition, with PAF, run 1; at 79 µM (top of the series) unless noted
[8] = as above; settings: CF bronchial epithelial cells, PAF-induced NFkB reporter inhibition, with PAF, run 2; at 79 µM (top of the series) unless noted

Sequence of PEG-3 (Q6IN02 whole entry, looked up): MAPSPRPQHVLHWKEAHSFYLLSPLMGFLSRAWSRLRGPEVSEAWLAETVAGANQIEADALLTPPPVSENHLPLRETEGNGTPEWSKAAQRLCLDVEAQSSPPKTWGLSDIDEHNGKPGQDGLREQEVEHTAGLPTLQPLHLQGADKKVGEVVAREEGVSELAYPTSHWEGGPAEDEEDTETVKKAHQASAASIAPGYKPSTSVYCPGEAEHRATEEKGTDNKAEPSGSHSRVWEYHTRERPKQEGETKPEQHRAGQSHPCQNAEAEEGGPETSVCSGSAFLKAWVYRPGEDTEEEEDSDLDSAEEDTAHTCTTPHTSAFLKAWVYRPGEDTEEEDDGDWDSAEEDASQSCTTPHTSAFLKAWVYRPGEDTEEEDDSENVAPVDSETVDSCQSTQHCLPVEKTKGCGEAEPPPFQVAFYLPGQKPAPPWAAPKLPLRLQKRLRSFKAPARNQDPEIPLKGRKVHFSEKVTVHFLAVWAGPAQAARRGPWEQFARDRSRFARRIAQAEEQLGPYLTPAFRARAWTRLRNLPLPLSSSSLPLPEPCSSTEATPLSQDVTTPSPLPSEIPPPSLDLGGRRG

Structure (SMILES) | inhibition [1] | inhibition [2] | inhibition [3] | inhibition [4] | activity [5] | activity [6] | inhibition [7] | inhibition [8]
COc1cccc(NC(=O)c2nc(S(C)(=O)=O)ncc2Cl)c1 | 99.3% | 101% | 99.4% | 99.1% | 13.1% | 19.6% |  | 
Cc1ccc(-n2cc(-c3ccccc3)c3c(N4CCOCC4)ncnc32)cc1 | 101% | 102% |  |  |  |  | 107% | 101%
CC1(C)Oc2cc3oc(-c4cc(O)cc(O)c4)cc3cc2CC1O (configuration not stated) | 93.6% | 94.6% |  |  | 81.8% | 75.9% |  | 
Cc1ccc(N(Cc2cc(=O)[nH]c3ccccc23)C(=O)CCl)c(C)c1 | 101% | 99.2% |  |  | 96.8% | 96.5% |  | 
CCCN(CC(=O)Nc1ccccc1C)C(=O)CCl | 101% | 98.7% |  |  | 97.8% | 98.2% |  | 
CC(C)(C)C(=O)Nc1cc2nn(-c3ccccc3)nc2cc1Cl | 92.3% | 90.1% |  |  | 98.2% | 97.7% |  | 
COC(=O)C1=C(C)N(Cc2ccccc2)C(=NCCc2c[nH]c3ccccc23)N[C@H]1c1cccc(C(F)(F)F)c1 | 101% | 99.9% |  |  | 17.3% | 44.5% |  | 
C(=Cc1cnc2ccccc2n1)c1ccc2c(c1)OCO2 | 94.6% | 98.4% | 95.9% | 95.7% | 92.9% | 92.6% |  | 
O=c1c2ccccc2oc2cc(C#CC3(O)CCCCC3)ccc12 | 102% | 102% |  |  | 87.3% | 85.3% |  | 
CCCCCCCCCCCCCCC(O)C[N+](C)(CCO)CCO (configuration not stated) | 94.8% | 101% |  |  | 94.9% | 96.5% | 95.6% | 96.1%
C=C1CC(COc2ccc3c(C)c(Cl)c(=O)oc3c2)(c2ccccc2)OC1=O (configuration not stated) | 99.6% | 101% | 98.2% | 98% | 97.8% | 99% |  | 
CCC1=C(CC2NCCc3ccccc32)CC2c3cc(OC)c(OC)cc3CCN2C1 (configuration not stated) | 97.6% | 99% |  |  |  |  | 115% | 105%
Cc1cc(C)c2sc(N(CCCN(C)C)C(=O)c3ccc(S(=O)(=O)N(C)C4CCCCC4)cc3)nc2c1 | 98.8% | 101% |  |  | 17.8% | 4.92% |  | 
CN1CCN(c2ccc(NC(=O)N3CCc4ccccc43)cc2)CC1 | 87.9% | 92.8% |  |  | 70.6% | 65.9% |  | 
COc1nc(N)c(C#N)c(-c2ccc(N(C)CCC#N)cc2)c1C#N | 52.9% | 53% |  |  |  |  | 97.1% [at 39.5 µM] | 84.4% [at 39.5 µM]
CN1OC[C@@H]2CN[C@H](c3ccc(-c4cc5ccccc5o4)cc3)C[C@@H]21 | 98% | 101% |  |  | 90.1% | 90.9% |  | 
CC(/C=C/c1ccccc1)=N/NC(=O)c1cc([N+](=O)[O-])cc([N+](=O)[O-])c1 | 94.6% | 86.3% | 47.1% |  | 21.2% | 30.8% |  | 
